Measurements: PubChem BioAssay (Tox21)
Results filed as inconclusive are left out. A number with no mark means an inactive call. Calls of active or inactive are those of the source. Calls come from the whole dose curve; as a rule, active = well fitted cell-killing curve with a large enough effect in the repeat runs; inconclusive = weak or mixed curves, or effect the other way; inactive = flat fitted curve, though single readings scatter.

Experiment: cAMP Responsive Elements (CRE) small molecule agonists, cell-based qHTS assay: qHTS cell viability counter screen (AID 2060914); note: nearly all actives have a fitted effect of over 50% in size
Settings: CRE-bla HEK293T viability, CellTiter-Glo luminescence, 5 h; series mostly up to 92.4 µM; activity change, negative = cytotoxicity: at the top concentration
How it was run: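 Luminescence read-out (CellTiter-Glo, 30 min RT) of ATP-based viability in CRE-bla HEK 293T cells, run in the same wells as the β-lactamase reporter assay after 3 h compound treatment at 37 °C.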
% is set by controls: 0 for no effect and ±100 for the full control effect.

SMILES	activity change, negative = cytotoxicity	Potency
O=C(O)[C@H](O)[C@@H](O)C(=O)O	-1.29%	
CNC(=O)Oc1cccc2ccccc12		inactive
O=C(Nc1ccc(Br)cc1)c1cc(Br)cc(Br)c1O		inactive
CN(N=O)c1ccccc1		inactive
CC(C)(C)NCC(O)c1cc(Cl)c(N)c(Cl)c1 (stereo not given)	7.88% [at 42.5 µM]	
O=P(O)(O)CCCl		inactive
Nc1ccc(N)cc1		inactive
C[C@H](N)[C@H](O)c1ccc(O)c(O)c1	0.365% [at 42.5 µM]	
COC(=O)/C=C(\C)OP(=O)(OC)OC	-2.47%	
CC(C)c1ccc(NC(=O)N(C)C)cc1	8.46%	
CCOP(=S)(OCC)SCn1nnc2ccccc2c1=O	-21.9%	
O=[N+]([O-])c1cccc2cccnc12	6.03%	
CC(=O)c1ccc(-c2ccccc2)cc1	0.957%	
CC(C)(C)C(O)C(Oc1ccc(-c2ccccc2)cc1)n1cncn1 (stereo not given)	12.4%	
ClCCN1CCOCC1	-3.32%	
BrCC(Br)C1CCC(Br)C(Br)C1 (stereo not given)	-17%	
O=C(CBr)c1ccc(O)cc1	26.3%	
CCC(=O)c1ccccc1	0.33%	
C=C1CC[C@@]2(O)[C@H]3Cc4ccc(O)c5c4[C@@]2(CCN3CC2CC2)[C@H]1O5	-0.39% [at 42.5 µM]	
C/C(=N\NC(=O)Nc1cc(F)cc(F)c1)c1ncccc1C(=O)O		inactive

SMILES	activity change, negative = cytotoxicity	Potency
Nc1ccccc1C(=O)OCC(O)CO (stereo not given)	-13% [at 42.5 µM]	
COC(=O)Nc1nc2ccccc2[nH]1		inactive
Nc1ccc(-c2ccc(N)c(Cl)c2)cc1Cl		inactive
COCC(=O)N(c1c(C)cccc1C)C(C)C(=O)OC (stereo not given)		inactive
CC1(C)[C@H](C(=O)O[C@H](C#N)c2cccc(Oc3ccccc3)c2)[C@@H]1C=C(Br)Br	-20.1%	
NC(=O)CN1CCCC1=O		inactive
ClCc1ccccn1		inactive
NC(=O)CS(=O)C(c1ccccc1)c1ccccc1 (stereo not given)	-6.92% [at 42.5 µM]	
O=C(Cl)C(Cl)Cl	-3.88%	
CCSCc1ccccc1OC(=O)NC	6.69%	
CC(C)(c1cc(Cl)c(O)c(Cl)c1)c1cc(Cl)c(O)c(Cl)c1		inactive
NNC(=S)NN		inactive
Cc1ccc(N)cc1C	-10%	
CCOP(=S)(OCC)Oc1ccc(S(C)=O)cc1 (stereo not given)	-2.28%	
CCN(Cc1ccc(Cl)nc1)/C(=C/[N+](=O)[O-])NC	5.28% [at 42.5 µM]	
COS(=O)(=O)c1ccc(C)cc1	-0.892%	
CC(=O)O.CC(=O)O.CC(=O)O.CC(=O)O.CC(=O)O.CC(=O)O.CC(=O)O.O.O.[Cr].[Cr].[Cr]	-2.91%	
CNP(=O)(OC)Oc1ccc(C(C)(C)C)cc1Cl (stereo not given)	-0.321%	
O=[N+]([O-])c1ccc(CBr)cc1	-1.21%	
O=c1ssc(Cl)c1Cl	6.7%	
